Measured values as given in PubChem BioAssay (NCATS).
Results filed as inconclusive are left out. The list shows a part of the results. Active and inactive are the calls of the source. Unless noted, the call rests on the fitted dose curve; in most records, active means well fitted curve in the direction sought with a large enough effect; inconclusive means small, poorly fitted or top-dose-only effect, or another doubt; inactive means no such curve, though single readings can be large; an effect the other way counts as inactive or inconclusive.

Assays:
[1] = target: Rap guanine nucleotide exchange factor 3 (Homo sapiens) (UniProt O95398); experiment: Confirmatory qHTS for agonist of cAMP-regulated guanine nucleotide exchange factor 3 (EPAC1) (AID 1645881); further: nearly all actives have a fitted effect of over 75% in size; further: potency means the concentration at half of the fitted maximal effect;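 on activation: EPAC1 catalysed release of BODIPY-GDP from Rap1B seen as fluorescence loss; 100% = effect of cAMP agonist control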
[2] = target: Rap guanine nucleotide exchange factor 4 (Homo sapiens) (UniProt Q8WZA2); experiment: Confirmatory qHTS for agonist of cAMP-regulated guanine nucleotide exchange factor 4 (EPAC2) (AID 1645884);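 further: nucleotide exchange releases bodipy-GDP from Rap1 and this lowers its fluorescence; nearly all actives have a fitted effect of over 65% in size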; further: potency means the concentration at half of the fitted maximal effect; on activation: on the % scale 0 is the no-effect control and ±100 the full control effect
[3] = target: Rap guanine nucleotide exchange factor 3 (Homo sapiens) (UniProt O95398); experiment: Counterscreen qHTS for antagonist of cAMP-regulated guanine nucleotide exchange factor 3 (EPAC1) (AID 1645888);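 further: fluorescence loss as bound BODIPY-GDP is released from Rap1B; % of control where 0% means no effect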
Outline: (§1)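 Measured: fluorescence of BODIPY-GDP bound to Rap1B, which falls as exchange proceeds. Conditions include 50 uM competing GDP, 5 and 30 min reads, and a later cAMP challenge for antagonist detection.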

[4] = target: Rap guanine nucleotide exchange factor 3 (Homo sapiens) (UniProt O95398); experiment: Counterscreen qHTS for agonist of cAMP-regulated guanine nucleotide exchange factor 3 (EPAC1) (AID 1645889); further: nearly all actives have a fitted effect of over 40% in size; further: potency means the concentration at half of the fitted maximal effect; on activation: % of control where 0% means no effect
Outline: as §1

[5] = target: Mitogen-activated protein kinase 10 (Mus musculus) (UniProt Q61831); experiment: JNK3 AlphaScreen Assay (AID 530; active means well fitted curve in either direction with a large enough effect, not every such curve was filed as active;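 further: kinase came from lysate of stimulated human HepG2 cells; signal reports phosphorylation of biotinylated GST-cJun 1-79 at Ser73 with 10 µM ATP; series mostly up to about 57 µM; on the % scale 0 is the no-effect control and ±100 the full control effect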)
Outline: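 Biotinylated GST-cJun(1-79) served as substrate for JNK3 in HepG2 lysates stimulated with IL-1beta and TNF-alpha. ATP was 10 uM final, pH 7.6. Ser73 phosphorylation was quantified by AlphaScreen (680 nm excitation).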

[6] = target: Cytochrome P450 3A4 (Homo sapiens) (UniProt P08684); experiment: qHTS Assay for Inhibitors and Substrates of Cytochrome P450 3A4 (AID 884); further: series mostly up to about 57 µM; on the % scale 0 is the no-effect control and ±100 the full control effect; nearly all actives have a fitted effect of over 50% in size
Outline: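 Luminescent readout of luciferin produced by CYP3A4 (20 nM) dealkylation of Luciferin-PPXE, 25 uM (its KM). NADPH-driven reaction ran 60 min at RT after 10 min compound preincubation; data scaled to 57 uM ketoconazole as 100% inhibition.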

[7] = qHTS Assay for Inhibitors of Fructose-1,6-bisphosphate Aldolase from Giardia Lamblia: Giardia lamblia growth inhibition (AID 2785); further: on the % scale 0 is the no-effect control and ±100 the full control effect; nearly all actives have a fitted effect of over 70% in size
Outline: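 G. lamblia WB trophozoites (100 cells/well) in modified TYI-S-33 medium, pH 7.0, were exposed to pin-transferred compounds or DMSO for 48 h at 37C in sealed bags. Viability was read as ATPlite luminescence after 20 min at room temperature.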

[8] = qHTS Assay for Inhibitors of Fructose-1,6-bisphosphate Aldolase from Giardia Lamblia: Mammalian cellular toxicity (AID 2786);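 further: compound exposure lasted 48 h before reading; on the % scale 0 is the no-effect control and ±100 the full control effect; nearly all actives have a fitted effect of over 60% in size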
Outline: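 Chinese hamster ovary cells (250/well, DMEM with 10% FBS and penicillin/streptomycin) were exposed to compounds for 48 h at 37 °C, 5% CO2. Viability was taken as cellular ATP content, read with ATPlite reagent after 20 min.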

[9] = target: Tyrosyl-DNA phosphodiesterase 1 (Homo sapiens) (UniProt Q9NUW8); experiment: Confirmation Assay for Inhibitors of Tyrosyl-DNA Phosphodiesterase (TDP1) (AID 489007); conditions: recombinant human TDP1 enzymatic activity, dose-response; further: potency means the concentration at half of the fitted maximal effect; nearly all actives have a fitted effect of over 40% in size
Outline: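 AlphaScreen read-out: streptavidin donor and anti-FITC acceptor beads (10 ug/ml) bind intact substrate, so Tdp1 removal of tyrosine-FITC lowers signal. Enzyme 1 nM, substrate 15 nM, 5 min reaction at room temperature after 15 min compound preincubation.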

[10] = target: Tumor susceptibility gene 101 protein (Homo sapiens) (UniProt Q99816); experiment: qHTS Assay for Iinhibitors of HIV-1 Budding by Blocking the Interaction of PTAP/TSG101: Hit Validation (AID 651600); further: potency means the concentration at half of the fitted maximal effect; nearly all actives have a fitted effect of over 70% in size
Outline: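 Displacement of a FITC-labeled PTAP-motif peptide (50 nM) from the Tsg101 binding domain (10 uM) was monitored by fluorescence polarization after a 20 min room-temperature incubation.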

[11] = target: Phosphoglycerate kinase, glycosomal (Trypanosoma brucei brucei) (UniProt P07378); experiment: qHTS for inhibitors of Phosphogylcerate Kinase: Hit Validation Screen (AID 686980); conditions: TbPGK coupled GAPDH assay, Kinase-Glo luminescence; further: potency means the concentration at half of the fitted maximal effect; nearly all actives have a fitted effect of over 65% in size
Outline: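 Recombinant glycosomal PGK reaction used 1,3-bisphosphoglycerate generated in-well by GAPDH (100nM final) in 100mM TEA pH 7.6, 5mM MgCl2, 0.01% Tween-20. After 60 minutes at room temperature, ATP was read by Kinase-Glo Plus luminescence end-point.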

[12] = target: DNA polymerase iota (Homo sapiens) (UniProt Q9UNA4); experiment: qHTS for Inhibitors of Polymerase Iota: Confirmatory Assay for Cherry-picked Compounds (AID 720496); conditions: Pol iota primer extension, TAMRA/BHQ fluorescence; further: potency means the concentration at half of the fitted maximal effect
Outline: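 Enzyme (10 nM Pol iota) and compound sit together for 15 min at room temperature. Adding annealed primer/TAMRA-reporter/BHQ-2-template substrate, 50 nM final, starts the reaction, which is followed by fluorescence over 10 min.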

[13] = target: Flap endonuclease 1 (Homo sapiens) (UniProt P39748); experiment: qHTS Assay for the Inhibitors of FEN1: Confirmatory Assay for Cherry-picked Compounds (AID 720498); conditions: FEN1 flap cleavage, TAMRA/BHQ2 fluorogenic DNA substrate; further: potency means the concentration at half of the fitted maximal effect; nearly all actives have a fitted effect of over 60% in size
Outline: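 Human FEN1 (10 nM reagent) was preincubated with compounds for 15 min at room temperature, then 50 nM final double-flap DNA substrate (5'-TAMRA flap, BHQ-2 quencher strand) was added. Fluorescence (ex 525/em 598 nm) was read at 0 and 15 min.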

Chain of Rap guanine nucleotide exchange factor 3 (Homo sapiens) (O95398 whole entry, looked up): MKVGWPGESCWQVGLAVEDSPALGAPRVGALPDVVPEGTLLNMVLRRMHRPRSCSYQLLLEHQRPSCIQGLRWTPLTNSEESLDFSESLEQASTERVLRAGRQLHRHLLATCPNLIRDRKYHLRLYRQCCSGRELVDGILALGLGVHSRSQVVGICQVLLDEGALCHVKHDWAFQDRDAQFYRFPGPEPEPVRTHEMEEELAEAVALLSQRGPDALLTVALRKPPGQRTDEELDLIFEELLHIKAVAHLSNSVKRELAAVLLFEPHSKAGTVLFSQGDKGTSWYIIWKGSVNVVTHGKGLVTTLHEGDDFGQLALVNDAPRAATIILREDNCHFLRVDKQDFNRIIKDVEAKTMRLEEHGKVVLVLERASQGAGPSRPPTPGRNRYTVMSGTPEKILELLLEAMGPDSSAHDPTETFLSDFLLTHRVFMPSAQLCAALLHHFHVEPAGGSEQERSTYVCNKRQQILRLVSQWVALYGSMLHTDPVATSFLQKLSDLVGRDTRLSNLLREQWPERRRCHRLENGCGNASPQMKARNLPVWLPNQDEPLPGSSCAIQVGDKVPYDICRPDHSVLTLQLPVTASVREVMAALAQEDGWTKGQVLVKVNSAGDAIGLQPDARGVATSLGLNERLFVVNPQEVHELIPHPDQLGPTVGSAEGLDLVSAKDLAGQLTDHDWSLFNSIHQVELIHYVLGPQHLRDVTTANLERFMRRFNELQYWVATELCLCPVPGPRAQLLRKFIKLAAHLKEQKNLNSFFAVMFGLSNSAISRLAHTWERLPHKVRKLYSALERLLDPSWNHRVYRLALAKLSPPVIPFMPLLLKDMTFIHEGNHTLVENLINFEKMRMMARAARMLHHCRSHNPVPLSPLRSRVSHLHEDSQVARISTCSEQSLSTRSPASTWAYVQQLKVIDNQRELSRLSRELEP
Chain of Rap guanine nucleotide exchange factor 4 (Homo sapiens) (Q8WZA2 whole entry, looked up): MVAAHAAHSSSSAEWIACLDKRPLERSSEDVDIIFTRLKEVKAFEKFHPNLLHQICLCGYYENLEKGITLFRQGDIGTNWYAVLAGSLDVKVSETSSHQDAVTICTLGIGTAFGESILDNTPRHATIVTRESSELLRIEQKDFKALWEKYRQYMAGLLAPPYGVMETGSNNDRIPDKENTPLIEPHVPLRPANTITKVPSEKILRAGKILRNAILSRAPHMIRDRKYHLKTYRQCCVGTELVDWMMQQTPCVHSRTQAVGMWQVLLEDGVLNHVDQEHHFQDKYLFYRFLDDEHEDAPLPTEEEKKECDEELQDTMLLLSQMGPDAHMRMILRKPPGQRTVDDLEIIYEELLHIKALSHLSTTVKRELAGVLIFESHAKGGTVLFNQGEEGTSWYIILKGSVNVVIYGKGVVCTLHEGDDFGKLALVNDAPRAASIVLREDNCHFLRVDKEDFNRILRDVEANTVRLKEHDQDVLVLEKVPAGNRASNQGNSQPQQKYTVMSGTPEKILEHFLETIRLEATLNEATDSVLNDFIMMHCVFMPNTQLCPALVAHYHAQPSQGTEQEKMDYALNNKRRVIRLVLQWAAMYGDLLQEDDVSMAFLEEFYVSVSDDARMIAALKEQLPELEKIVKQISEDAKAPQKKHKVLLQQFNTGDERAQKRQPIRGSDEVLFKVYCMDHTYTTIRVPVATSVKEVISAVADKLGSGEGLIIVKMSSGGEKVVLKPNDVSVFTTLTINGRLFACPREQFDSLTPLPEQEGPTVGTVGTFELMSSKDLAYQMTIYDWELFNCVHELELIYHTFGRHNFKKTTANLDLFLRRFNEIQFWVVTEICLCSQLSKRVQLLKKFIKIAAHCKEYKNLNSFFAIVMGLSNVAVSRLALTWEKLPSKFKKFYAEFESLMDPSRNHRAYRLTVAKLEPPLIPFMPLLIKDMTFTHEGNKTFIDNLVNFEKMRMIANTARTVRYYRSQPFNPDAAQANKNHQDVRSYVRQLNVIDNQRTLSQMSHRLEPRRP
Chain of DNA polymerase iota (Homo sapiens) (Q9UNA4 whole entry, looked up): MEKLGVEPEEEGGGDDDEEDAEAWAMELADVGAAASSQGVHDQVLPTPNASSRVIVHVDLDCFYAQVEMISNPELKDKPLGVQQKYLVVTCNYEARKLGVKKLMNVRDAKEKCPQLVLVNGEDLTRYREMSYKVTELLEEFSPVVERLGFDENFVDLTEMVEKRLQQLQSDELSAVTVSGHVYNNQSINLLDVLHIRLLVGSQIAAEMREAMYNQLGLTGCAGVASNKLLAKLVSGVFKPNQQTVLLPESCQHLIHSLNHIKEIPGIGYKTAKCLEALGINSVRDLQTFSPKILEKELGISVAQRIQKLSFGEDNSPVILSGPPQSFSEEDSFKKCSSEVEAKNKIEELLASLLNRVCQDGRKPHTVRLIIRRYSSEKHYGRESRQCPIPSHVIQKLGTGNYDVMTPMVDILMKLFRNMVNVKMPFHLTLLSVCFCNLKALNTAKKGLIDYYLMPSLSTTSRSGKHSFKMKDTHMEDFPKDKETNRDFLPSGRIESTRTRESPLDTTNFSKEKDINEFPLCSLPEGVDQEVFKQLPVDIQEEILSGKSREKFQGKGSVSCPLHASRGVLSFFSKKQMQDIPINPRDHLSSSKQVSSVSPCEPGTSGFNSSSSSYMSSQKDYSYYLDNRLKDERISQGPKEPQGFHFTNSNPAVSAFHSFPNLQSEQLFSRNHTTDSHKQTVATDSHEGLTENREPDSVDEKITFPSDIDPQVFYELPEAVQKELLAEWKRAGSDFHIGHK
Chain of Tumor susceptibility gene 101 protein (Homo sapiens) (Q99816 whole entry, looked up, the tested form may be a part): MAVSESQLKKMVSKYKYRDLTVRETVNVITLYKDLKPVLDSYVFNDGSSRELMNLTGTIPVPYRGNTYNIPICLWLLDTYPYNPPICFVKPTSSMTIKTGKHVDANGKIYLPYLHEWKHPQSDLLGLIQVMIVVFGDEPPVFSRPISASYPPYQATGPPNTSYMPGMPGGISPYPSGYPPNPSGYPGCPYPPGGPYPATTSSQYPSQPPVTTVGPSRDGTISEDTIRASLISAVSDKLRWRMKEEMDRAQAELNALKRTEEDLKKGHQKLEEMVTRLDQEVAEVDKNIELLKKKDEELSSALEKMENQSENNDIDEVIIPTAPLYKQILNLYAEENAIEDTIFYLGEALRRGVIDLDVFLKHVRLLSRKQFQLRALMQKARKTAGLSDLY
Chain of Cytochrome P450 3A4 (Homo sapiens) (P08684 whole entry, looked up): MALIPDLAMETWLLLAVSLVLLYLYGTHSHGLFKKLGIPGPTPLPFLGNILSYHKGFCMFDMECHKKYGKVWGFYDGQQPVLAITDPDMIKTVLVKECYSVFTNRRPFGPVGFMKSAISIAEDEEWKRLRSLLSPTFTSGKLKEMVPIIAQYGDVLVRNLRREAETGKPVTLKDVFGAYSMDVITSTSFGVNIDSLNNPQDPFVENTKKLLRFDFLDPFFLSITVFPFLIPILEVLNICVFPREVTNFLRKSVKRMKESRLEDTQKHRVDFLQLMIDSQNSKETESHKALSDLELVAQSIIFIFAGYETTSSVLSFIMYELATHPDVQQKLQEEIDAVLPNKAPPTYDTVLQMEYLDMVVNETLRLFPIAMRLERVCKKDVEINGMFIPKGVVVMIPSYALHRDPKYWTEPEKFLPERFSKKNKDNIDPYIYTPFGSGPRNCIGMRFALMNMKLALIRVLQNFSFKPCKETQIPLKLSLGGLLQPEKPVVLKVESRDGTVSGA
Chain of Tyrosyl-DNA phosphodiesterase 1 (Homo sapiens) (Q9NUW8 whole entry, looked up): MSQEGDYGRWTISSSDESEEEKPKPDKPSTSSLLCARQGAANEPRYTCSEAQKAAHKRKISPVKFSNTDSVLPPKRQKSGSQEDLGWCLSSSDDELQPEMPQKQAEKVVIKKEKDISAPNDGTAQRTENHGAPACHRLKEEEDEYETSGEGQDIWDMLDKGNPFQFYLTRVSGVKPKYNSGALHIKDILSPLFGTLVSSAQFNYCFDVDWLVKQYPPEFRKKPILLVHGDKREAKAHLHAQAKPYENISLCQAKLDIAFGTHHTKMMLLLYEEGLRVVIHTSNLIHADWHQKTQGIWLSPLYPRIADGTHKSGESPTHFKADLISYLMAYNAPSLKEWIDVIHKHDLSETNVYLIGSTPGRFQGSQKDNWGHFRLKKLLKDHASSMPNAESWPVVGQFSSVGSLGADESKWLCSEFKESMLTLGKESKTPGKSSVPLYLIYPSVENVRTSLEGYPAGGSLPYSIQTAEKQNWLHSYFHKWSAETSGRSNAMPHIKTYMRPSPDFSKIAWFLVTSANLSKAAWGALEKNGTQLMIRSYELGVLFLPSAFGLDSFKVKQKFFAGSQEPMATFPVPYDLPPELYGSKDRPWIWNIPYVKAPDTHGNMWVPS
Chain of Flap endonuclease 1 (Homo sapiens) (P39748 whole entry, looked up): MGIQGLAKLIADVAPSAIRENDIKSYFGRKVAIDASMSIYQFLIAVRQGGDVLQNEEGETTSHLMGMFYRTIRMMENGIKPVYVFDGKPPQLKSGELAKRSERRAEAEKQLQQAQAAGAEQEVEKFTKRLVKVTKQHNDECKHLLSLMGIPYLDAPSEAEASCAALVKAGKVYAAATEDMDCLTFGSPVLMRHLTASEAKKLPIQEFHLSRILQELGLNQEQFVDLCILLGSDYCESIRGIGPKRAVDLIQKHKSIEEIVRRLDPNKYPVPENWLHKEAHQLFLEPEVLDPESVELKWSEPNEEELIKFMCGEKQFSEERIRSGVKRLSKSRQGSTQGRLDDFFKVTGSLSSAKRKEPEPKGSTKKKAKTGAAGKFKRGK
Chain of Phosphoglycerate kinase, glycosomal (Trypanosoma brucei brucei) (P07378 whole entry, looked up): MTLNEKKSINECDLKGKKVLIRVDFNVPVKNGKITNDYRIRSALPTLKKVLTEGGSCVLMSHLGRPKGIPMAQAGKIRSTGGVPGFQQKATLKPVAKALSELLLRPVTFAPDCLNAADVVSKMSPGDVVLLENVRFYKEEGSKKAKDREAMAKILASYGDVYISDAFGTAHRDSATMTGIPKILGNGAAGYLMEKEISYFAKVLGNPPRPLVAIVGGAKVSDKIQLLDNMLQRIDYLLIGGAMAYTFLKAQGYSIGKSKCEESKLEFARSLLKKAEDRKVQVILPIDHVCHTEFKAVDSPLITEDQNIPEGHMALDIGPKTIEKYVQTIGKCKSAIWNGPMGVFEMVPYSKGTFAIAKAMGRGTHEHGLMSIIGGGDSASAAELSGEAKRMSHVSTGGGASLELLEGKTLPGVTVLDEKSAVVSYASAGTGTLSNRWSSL

COc1cccc(N2CCN(CC(=O)NC(=O)NCc3ccco3)CC2)c1
inactive: Potency [1] | Potency [2] | Potency [3] | Potency [4]

CCC(C)(C)c1ccc(Oc2ccc(N)cc2)cc1
inactive: Potency [1] | Potency [2] | Potency [3] | Potency [4]

Oc1ccc(-c2cn3c(n2)SCC3)cc1O
inactive: Potency [1] | Potency [2] | Potency [3] | Potency [4]

O=C(O)c1cc(N/N=C/C=C/c2ccccc2)ccc1Cl
inactive: Potency [1] | Potency [2] | Potency [3] | Potency [4]

COc1cc(C(=O)N(C)CCOc2ccccc2)ccc1OCC(=O)Nc1cccc(C(F)(F)F)c1
inactive: Potency [1] | Potency [2] | Potency [4]

CC1=C(C(=O)OCc2ccccc2)C(c2ccc(C(C)(C)C)cc2)NC(=O)N1CCCCCC(=O)O (stereo not drawn)
inactive: Potency [5] | Potency [6] | Potency [1] | Potency [2] | Potency [3] | Potency [4]

Cc1ccc(C)c(-c2csc(N)c2C(=O)OC(C)C)c1
inactive: Potency [1] | activation [2] 7.03% [at 17.1 µM, percent relative to cAMP agonist control] | activation [4] 30% [at 30.8 µM]

Cc1ccc(S(=O)(=O)c2nc(-c3ccco3)oc2SC(C)C)cc1
inactive: Potency [1] | activation [2] 4.44% [at 17.1 µM, percent relative to cAMP agonist control] | activation [4] 16.5% [at 30.8 µM]

Nc1ccc2nc3c(=O)[nH]c(=S)[nH]c3nc2c1
inactive: outcome [7] | outcome [8] | Potency [3]
active: Potency [9] 39.8 µM | Potency [10] 18.3 µM | Potency [11] 16.3 µM | Potency [12] 33.6 µM | Potency [13] 67.5 µM | Potency [1] 79.4 µM | Potency [2] 100 µM | Potency [4] 44.7 µM

CC(NC(=O)COC(=O)C1CCN(c2ccc(C(F)(F)F)cn2)CC1)c1ccc(Br)cc1 (stereo not drawn)
inactive: Potency [1] | Potency [2] | Potency [4]

Cc1cc(C)c2nc(C(F)(F)F)nc(N3CC(C)OC(C)C3)c2c1 (stereo not drawn)
inactive: Potency [1] | Potency [2] | Potency [4]

CCCCN(C=O)c1c(CC)nc2c(OCc3ccc(C(F)(F)F)cc3)cccn12
inactive: Potency [1] | Potency [2] | Potency [4]

CCC(CO)Oc1cc(NCc2ccc(C(C)(C)C)cc2)c2ncn(C(C)C)c2c1 (stereo not drawn)
inactive: Potency [1] | Potency [2] | Potency [4]

COC(=O)c1sc(-c2ccc(C(C)(C)C)cc2)cc1NC(=O)CSCC(=O)O
inactive: Potency [1] | Potency [2] | Potency [3] | Potency [4]
